Screening results: PubChem BioAssay, National Center for Advancing Translational Sciences (NCATS)
SNCA viab count: cell viability loss counter-screen; actives 0.12% (n = 150,000); HEK-293-SNCA-luc viability, GF-AFC fluorescence, 24 h; Potency, µM (series often up to 57.1 µM), usual class: cytotoxic; AID 1671193; further: nearly all actives have a fitted effect of over 30% in size
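HEK-293-SNCA-luc cells (1500/well) plated 24 h, then exposed 24 h to a dilution series; GF-AFC added 30 min at 37C, fluorescence 405/540 nm; normalised to medium-only and DMSO wells, Hill fit.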
IP6K1 inh: IP6K1 kinase inhibition; Q92551; IP6K1 kinase, ADP-Glo luminescence, 2 h; active compounds read low; activity change, % (series mostly up to about 58 µM); actives 0.81% (n = 140,000); AID 1645851; in the data active means activity change below about -25%
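ADP-Glo luminescence measures ADP made by human IP6K1 during a 2 h RT reaction with ATP/IP6 (mix at 1.3 mM/130 uM); top library doses 57.5 and 19.1 uM final.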
SNCA expr inhib: SNCA gene expression inhibition. HEK-293 SNCA-luciferase knock-in, luminescence, 24 h. Potency, µM (series often up to 57.2 µM), hits mostly inhibitors. actives 0.17% (n = 140,000). AID 1671194; further: nearly all actives have a fitted effect of over 45% in size
KDM5B inhibitor: blocks human KDM5B histone demethylase activity; Q9UGL1; KDM5B demethylase, FDH-coupled NADH fluorescence (FDH is formaldehyde dehydrogenase); Potency, µM (series often up to 57.7 µM), most hits filed as inhibitors; actives 2.6% (n = 220,000); AID 1347165; further: nearly all actives have a fitted effect of over 70% in size
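Inhibition is measured as reduced NADH fluorescence generation from FDH coupling to formaldehyde release. Truncated KDM5BΔAP at 200 nM final acts on H3K4me3 peptide (12.5 µM in substrate mix) in pH 7.5 HEPES buffer with Tween-20, 30 min, room temperature.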
Hits are given with their value; [ ] = another dose, or the depositor's remark. Only some compounds are listed: those with a hit (about 2.9% of all), similar ones and a draw of the others. Unless noted, the call rests on the fitted dose curve; in most records, active means well fitted curve in the direction sought with a large enough effect; inconclusive means small, poorly fitted or top-dose-only effect, or another doubt; inactive means no such curve, though single readings can be large; an effect the other way counts as inactive or inconclusive.

`CCC(NC(=O)c1ccc2nc(-c3ccc(F)cc3)cn2c1)c1cccnc1` (centres undefined) gave SNCA viab count inactive, IP6K1 inh inactive, SNCA expr inhib inactive and KDM5B inhibitor 28µM.
For Cc1noc(C)c1-c1cc2c(cc(-c3ccccc3)n2C)c(-c2cccnc2)n1 the results were SNCA viab count inactive, IP6K1 inh inactive, SNCA expr inhib inactive and KDM5B inhibitor inactive.
COc1ccc(NC(=O)N2CCc3c(C(=O)Nc4ccc5c(c4)OCO5)cccc32)cc1 was read as SNCA viab count inactive, IP6K1 inh inactive, SNCA expr inhib 7.9µM and KDM5B inhibitor 22µM.
Screening CCCNC(=O)OC1CN(CC(C)C)C(=O)CN(C(=O)c2cccs2)C1 (centres undefined) returned IP6K1 inh inactive.
`COCCn1ccc2c(C3=CCOCC3)nc(-c3ccc4c(c3)CNC4=O)cc21` gave SNCA viab count inactive, IP6K1 inh inactive, SNCA expr inhib inactive and KDM5B inhibitor 11µM.
`COc1ccc(OCC2CN(CC3CC3)C(=O)c3ccc(C)nc3O2)cc1` (centres undefined) gave SNCA viab count inactive, IP6K1 inh inactive and SNCA expr inhib inactive.
CCCN(CC1CCOC1)S(=O)(=O)c1ccc(Cl)cc1 (centres undefined) was read as SNCA viab count inactive, IP6K1 inh inactive, SNCA expr inhib inactive and KDM5B inhibitor inactive.
Screening CS(=O)(=O)N1CCc2ccc(C(=O)NCCN3CCc4ccccc4C3)cc21 returned SNCA viab count inactive, IP6K1 inh inactive, SNCA expr inhib inactive and KDM5B inhibitor 28µM.
For NC1CCc2nn(CC(=O)N3CCCN(c4ncccn4)CC3)c(=O)n2CC1 (centres undefined) the results were SNCA viab count inactive, IP6K1 inh inactive, SNCA expr inhib inactive and KDM5B inhibitor 28µM.
For Cc1nn2c(c1-c1ccccc1OCc1ccccc1)N(Cc1ccccc1O)CCC2 the results were SNCA viab count inactive, IP6K1 inh inactive, SNCA expr inhib inconclusive and KDM5B inhibitor inconclusive.
For Cn1ccc2ccc(C(=O)N3CCN(CCOc4ccccc4)CC3)cc21 the results were SNCA viab count inactive, IP6K1 inh inactive, SNCA expr inhib inactive and KDM5B inhibitor 28µM.
For Cc1noc2c(-c3cccnc3NCCN(C)C)cc(-c3ccccc3)nc12 the results were SNCA viab count inactive, IP6K1 inh inactive, SNCA expr inhib inactive and KDM5B inhibitor inconclusive.
`COc1ccc(CC(=O)NC(C)C(=O)N2CCN(c3ccccn3)CC2)cc1Cl` (centres undefined) gave SNCA viab count inactive, IP6K1 inh inactive, SNCA expr inhib inactive and KDM5B inhibitor inconclusive.
For CCn1nccc1C(=O)N1CCC2(CC1)NC(=O)N(c1ccc(F)cc1)N2 the results were SNCA viab count inactive, IP6K1 inh inactive, SNCA expr inhib inactive and KDM5B inhibitor inactive.
Screening COc1ccc(C(=O)N2CCCC(C(=O)NCc3ccncc3)CCNC(=O)CC2)c(OC)c1 (centres undefined) returned SNCA viab count inactive, IP6K1 inh inactive, SNCA expr inhib inactive and KDM5B inhibitor inactive.
Screening Cc1ccc2c(n1)N(C)[C@H](CO)CCN(Cc1ccccc1Cl)C2 returned SNCA viab count inactive, IP6K1 inh inactive, SNCA expr inhib inactive and KDM5B inhibitor inconclusive.
`Cn1cccc1CN1CCC2(CC1)CC(=O)c1ccc(Cl)cc1O2` gave SNCA viab count inactive, IP6K1 inh inactive, SNCA expr inhib inactive and KDM5B inhibitor inactive.
`CC(=O)N1CCCN(c2ncnc3c2CN(C2CCCNC2)C(=O)CN3C)CC1` (centres undefined) gave SNCA viab count inactive, IP6K1 inh inactive, SNCA expr inhib inactive and KDM5B inhibitor 50µM.
O=C(CCn1nc(-c2ccc(Cl)cc2)ccc1=O)NCCc1ccccc1 was read as SNCA viab count inactive, IP6K1 inh inactive, SNCA expr inhib inactive and KDM5B inhibitor inconclusive.
CN(C)C[C@@H]1CN(c2ncccn2)C[C@H]1NC(=O)COc1ccc(Cl)cc1 was read as SNCA viab count inactive, IP6K1 inh inactive, SNCA expr inhib inactive and KDM5B inhibitor 28µM.
For COc1ccccc1CCC(=O)N[C@@H]1CN(c2ncccn2)C[C@H]1CO the results were SNCA viab count inactive, IP6K1 inh inactive, SNCA expr inhib inactive and KDM5B inhibitor 18µM.
Screening CC(=O)NC1CCN(c2nc3ncccc3o2)CC1 returned SNCA viab count inactive, IP6K1 inh inactive, SNCA expr inhib inactive and KDM5B inhibitor 28µM.
COC(=O)N1CCN(C(=O)c2nc3cccnc3n(CCc3ccccc3)c2=O)CC1 was read as SNCA viab count inactive, IP6K1 inh inactive and SNCA expr inhib inactive.
For Cc1cc(C)c(CNC(=O)c2cc(-c3ccccc3F)cc3c2OCCN3C(C)C)c(=O)[nH]1 the results were SNCA viab count inactive, IP6K1 inh inactive, SNCA expr inhib inconclusive and KDM5B inhibitor 32µM.
CN(C)Cc1ccc(-c2cc3c(ccn3Cc3ccncc3)c(N3CCOCC3)n2)cc1 was read as SNCA viab count inactive, IP6K1 inh inactive, SNCA expr inhib inactive and KDM5B inhibitor 40µM.
Screening O=C(C1Cn2cccc2C(=O)N1Cc1ccccc1)N1CCN(c2ncccn2)CC1 (centres undefined) returned SNCA viab count inactive, IP6K1 inh inactive, SNCA expr inhib inactive and KDM5B inhibitor 17.8µM.
`CC(=O)N1CCCC2(C1)Nc1cccnc1NC2=NCc1ccccc1` (centres undefined) gave SNCA viab count inactive, IP6K1 inh inactive, SNCA expr inhib inactive and KDM5B inhibitor inconclusive.
`OC[C@@H]1O[C@H](CN(Cc2cccc(Cl)c2)Cc2cccc(Cl)c2)[C@H](N2CCN(c3ccccn3)CC2)[C@@H]1O` gave SNCA viab count inactive, IP6K1 inh inactive, SNCA expr inhib inactive and KDM5B inhibitor 25µM.
Screening O=C(NCc1cccc(F)c1)c1nc2c(o1)CCN(Cc1ccc3[nH]ccc3c1)CC2 returned SNCA viab count inactive, IP6K1 inh inactive, SNCA expr inhib inactive and KDM5B inhibitor inconclusive.
`COc1cc(O)c2c(c1)C1OC1C[C@H](O)[C@H](O)C(=O)/C=C\C[C@H](C)OC2=O` (some centres undefined) gave SNCA viab count 12µM and IP6K1 inh inactive.
CN(C)CC1(O)CCC2(CCN(C(=O)c3cnccn3)CC2)CC1 was read as SNCA viab count inactive, IP6K1 inh inactive, SNCA expr inhib inactive and KDM5B inhibitor inconclusive.
O=C(CSc1ncnc2nc[nH]c12)Nc1ccc(F)cc1 was read as KDM5B inhibitor inactive.
For CCn1ncc(CN(C)C(=O)CC2C(=O)NCCN2C(C)C)c1C (centres undefined) the results were SNCA viab count inactive, IP6K1 inh inactive, SNCA expr inhib inactive and KDM5B inhibitor 32µM.
COc1cc(F)ccc1-c1ccc2ncn(C3CC3)c(=O)c2n1 was read as SNCA viab count inactive, IP6K1 inh inactive, SNCA expr inhib inactive and KDM5B inhibitor 32µM.
For CCCCc1ccc(NC(=O)CN2C(=O)NC3(CCOCC3)C2=O)cc1 the results were SNCA viab count inactive, IP6K1 inh inactive, SNCA expr inhib inactive and KDM5B inhibitor inactive.
`Cc1ccc(C2(O)CCN(c3ncccc3C(F)(F)F)CC2)nc1` gave SNCA viab count inactive, IP6K1 inh inactive, SNCA expr inhib inactive and KDM5B inhibitor inactive.
